Records with an inconclusive call do not appear. The source made the active and inactive calls. Unless noted, calls follow the shape of the dose curve; as a rule, active = well fitted curve in the direction sought with a large enough effect in the repeat runs; inconclusive = weak or mixed curves; inactive = flat fitted curve, though single readings scatter.
Experiments:
[1] = qHTS assay to test for compound auto fluorescence at 535 nm (green) in HEK293 cells (AID 720680)
[2] = qHTS assay to test for compound auto fluorescence at 460 nm (blue) in HEK293 cell free culture (AID 720681)
Outline: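 Test compounds were pinned into cell-free culture medium (DMEM with 10% FBS) and fluorescence was read directly at Ex/Em 405/460 nm. Signals were expressed as fluorescence equivalents of triamterene, with DMSO vehicle as control.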

[3] = qHTS assay to test for compound auto fluorescence at 535 nm (green) in HEK293 cell free culture (AID 720682)
Outline: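 Green-channel intensity (Ex/Em 485/535 nm) was recorded from compound-treated wells containing only DMEM with 10% FBS. Fluorescein provided the equivalency standard.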

[4] = qHTS assay to test for compound auto fluorescence at 590 nm (red) in HEK293 cell free culture (AID 720683)
Outline: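 Tox21 10K library compounds were pinned into cell-free DMEM with 10% FBS and fluorescence was read at excitation 540 nm. Activity is expressed as Rose Bengal sodium equivalency.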

[5] = qHTS assay to test for compound auto fluorescence at 590 nm (red) in HepG2 cell free culture (AID 720684)
Outline: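 Red fluorescence (540 nm excitation, 590 nm emission) was measured after compound transfer into cell-free MEM supplemented with 10% FBS. Values are equivalencies against Rose Bengal sodium.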

[6] = qHTS assay to test for compound auto fluorescence at 460 nm (blue) in HepG2 cell free culture (AID 720685)
Outline: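 Compound (23 nL) or DMSO pinned into cell-free MEM with 10% FBS; blue fluorescence read at 405/460 nm excitation/emission, expressed as auto-fluorescence equivalency to triamterene.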

[7] = qHTS assay to test for compound auto fluorescence at 535 nm (green) in HepG2 cell free culture (AID 720686)
[8] = qHTS assay to test for compound auto fluorescence at 460 nm (blue) in HepG2 cells (AID 720687)
Outline: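 Cells (2,000/well in MEM with 10% FBS) attached overnight at 37 C, then were exposed to compound or DMSO for 1 hr at 37 C, 5% CO2. Fluorescence read at Ex/Em 405/460 nm, expressed as triamterene-equivalent signal.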

[9] = target: Glucocorticoid receptor (Homo sapiens) (UniProt P04150); test: qHTS assay to identify small molecule antagonists of the glucocorticoid receptor (GR) signaling pathway (AID 720692; active = well fitted inhibition curve with a large enough effect in the signal ratio in the repeat runs, not every such curve was filed as active; the % refers to the signal ratio)
Glucocorticoid receptor (Homo sapiens), sequence (P04150 whole entry, looked up): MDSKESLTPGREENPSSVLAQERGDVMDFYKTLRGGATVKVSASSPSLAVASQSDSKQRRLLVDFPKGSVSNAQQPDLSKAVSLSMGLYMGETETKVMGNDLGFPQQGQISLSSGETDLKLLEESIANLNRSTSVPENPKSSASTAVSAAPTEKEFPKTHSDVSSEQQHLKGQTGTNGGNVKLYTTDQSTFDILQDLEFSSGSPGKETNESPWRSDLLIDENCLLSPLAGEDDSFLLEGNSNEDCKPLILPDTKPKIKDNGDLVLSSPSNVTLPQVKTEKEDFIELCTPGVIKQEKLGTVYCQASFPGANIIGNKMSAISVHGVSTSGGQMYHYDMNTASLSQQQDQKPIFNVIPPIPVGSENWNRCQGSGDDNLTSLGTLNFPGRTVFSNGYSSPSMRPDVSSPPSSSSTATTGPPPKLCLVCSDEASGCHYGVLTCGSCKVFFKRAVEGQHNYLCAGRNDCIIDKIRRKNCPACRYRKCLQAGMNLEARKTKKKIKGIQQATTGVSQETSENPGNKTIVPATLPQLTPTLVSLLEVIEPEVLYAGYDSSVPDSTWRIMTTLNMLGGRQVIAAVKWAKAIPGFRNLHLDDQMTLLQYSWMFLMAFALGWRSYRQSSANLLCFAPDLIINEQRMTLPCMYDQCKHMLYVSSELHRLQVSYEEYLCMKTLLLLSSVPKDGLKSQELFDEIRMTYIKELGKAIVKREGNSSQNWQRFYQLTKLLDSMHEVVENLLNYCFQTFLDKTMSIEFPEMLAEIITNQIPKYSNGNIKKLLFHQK
Outline: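 Inhibition of glucocorticoid signalling is measured in HeLa cells with a GRE-controlled beta-lactamase reporter; cells are co-treated with compound and 5 nM dexamethasone (final) for 18 h before FRET substrate readout.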

[10] = target: Glucocorticoid receptor (Homo sapiens) (UniProt P04150); test: qHTS assay to identify small molecule agonists of the glucocorticoid receptor (GR) signaling pathway (AID 720691; active = well fitted activation curve with a large enough effect in the signal ratio in the repeat runs, not every such curve was filed as active; the % refers to the signal ratio)
Outline: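 qHTS in GR-bla HeLa cells: 4 h settling at 37 C/5% CO2, 18 h compound incubation at 37 C, 2 h LiveBLAzer B/G FRET substrate at room temperature, fluorescence intensity measured.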
% is scaled to controls: 0 for no effect and ±100 for the full control effect.

NC(N)=NS(=O)(=O)c1ccc(N)cc1
inactive: fluorescence, % of fluorescein [1] 0.0406% [at 18.6 µM] | fluorescence, % of fluorescent control [2] -0.0354% [at 18.6 µM] | activity change [3] 0.0753% [at 18.6 µM] | fluorescence, % of fluorescent control [4] -0.0082% [at 18.6 µM] | fluorescence, % of Rose Bengal [5] 0.343% [at 18.6 µM] | fluorescence, % of fluorescent control [6] -0.0031% [at 18.6 µM] | fluorescence, % of fluorescein control [7] -0.0207% [at 18.6 µM] | fluorescence, % of fluorescent control [8] -0.0417% [at 18.6 µM] | Potency [9]

COc1cc(CCC(C)=O)ccc1O
inactive: outcome [1] | Potency [2] | outcome [3] | outcome [4] | outcome [5] | Potency [6] | outcome [7] | Potency [8] | Potency [9]

CCCCCN(CCCCC)C(=O)C(CCC(=O)O)NC(=O)c1ccc(Cl)c(Cl)c1 (stereo not drawn)
inactive: outcome [1] | Potency [2] | outcome [3] | outcome [4] | outcome [5] | Potency [6] | outcome [7] | Potency [8] | Potency [10] | Potency [9]

CCCCCCCCC=O
inactive: outcome [1] | Potency [2] | outcome [3] | outcome [4] | outcome [5] | Potency [6] | outcome [7] | Potency [8] | Potency [10] | Potency [9]

C[C@H]1O[C@@H](n2cc(F)c(=O)[nH]c2=O)[C@H](O)[C@@H]1O
inactive: outcome [1] | Potency [2] | outcome [3] | outcome [4] | outcome [5] | Potency [6] | outcome [7] | Potency [8] | Potency [10] | Potency [9]

C=CCSCC1Nc2cc(Cl)c(S(N)(=O)=O)cc2S(=O)(=O)N1 (stereo not drawn)
inactive: outcome [1] | Potency [2] | outcome [3] | outcome [4] | outcome [5] | Potency [6] | outcome [7] | Potency [8] | Potency [10] | Potency [9]

CC(CCO)CCCC(C)(C)O (stereo not drawn)
inactive: outcome [1] | Potency [2] | outcome [3] | outcome [4] | outcome [5] | Potency [6] | outcome [7] | Potency [10]

COC(C(=O)O)c1ccccc1 (stereo not drawn)
inactive: outcome [1] | Potency [2] | outcome [3] | outcome [4] | outcome [5] | Potency [6] | outcome [7] | Potency [8] | Potency [9]

CCCCCCCCCCCCCCCCCC(=O)OCCCCCCCCCCCCCC(C)C
inactive: outcome [1] | Potency [2] | outcome [3] | outcome [4] | outcome [5] | Potency [6] | outcome [7] | Potency [8] | Potency [10] | Potency [9]

NCCN1CCNC1=O
inactive: outcome [1] | Potency [2] | outcome [3] | outcome [4] | outcome [5] | Potency [6] | outcome [7] | Potency [8] | Potency [10] | Potency [9]

CN(C)CCn1nnnc1SCC1=C(C(=O)O)N2C(=O)[C@@H](NC(=O)Cc3csc(N)n3)[C@H]2SC1
inactive: fluorescence, % of fluorescein [1] 0.129% [at 18.6 µM] | fluorescence, % of fluorescent control [2] 0.443% [at 18.6 µM] | activity change [3] 0.0595% [at 18.6 µM] | fluorescence, % of fluorescent control [4] 0.0008% [at 18.6 µM] | fluorescence, % of Rose Bengal [5] 0.544% [at 18.6 µM] | fluorescence, % of fluorescent control [6] 0.31% [at 18.6 µM] | fluorescence, % of fluorescein control [7] 0.0098% [at 18.6 µM] | fluorescence, % of fluorescent control [8] 0.222% [at 18.6 µM] | Potency [9]

CC(C)[N+](C)(C)CC(O)COc1cccc2ccccc12 (stereo not drawn)
inactive: outcome [1] | Potency [2] | outcome [3] | outcome [4] | outcome [5] | Potency [6] | outcome [7] | Potency [8] | Potency [10] | Potency [9]

C#CC(C)(O)CC(C)C (stereo not drawn)
inactive: outcome [1] | Potency [2] | outcome [3] | outcome [4] | outcome [5] | Potency [6] | outcome [7] | Potency [8] | Potency [9]

O=C(O)c1ccccc1S
inactive: outcome [1] | Potency [2] | outcome [3] | outcome [4] | outcome [5] | Potency [6] | outcome [7] | Potency [8] | Potency [10] | Potency [9]

O=C(O)c1cccc(C(=O)O)n1
inactive: outcome [1] | Potency [2] | outcome [3] | outcome [4] | outcome [5] | Potency [6] | outcome [7] | Potency [8] | Potency [10] | Potency [9]

CCCCCCCCCCCCCCC
inactive: outcome [1] | Potency [2] | outcome [3] | outcome [4] | outcome [5] | Potency [6] | outcome [7] | Potency [8] | Potency [10] | Potency [9]

CC(C)(C)CC(C)(C)N
inactive: outcome [1] | Potency [2] | outcome [3] | outcome [4] | outcome [5] | Potency [6] | outcome [7] | Potency [8] | Potency [10] | Potency [9]

CC(C)(C)N(CCO)CCO
inactive: outcome [1] | Potency [2] | outcome [3] | outcome [4] | outcome [5] | Potency [6] | outcome [7] | Potency [8] | Potency [10] | Potency [9]

CCN(CC)C(=O)c1ccc(O)c(OC)c1
inactive: outcome [1] | Potency [2] | outcome [3] | outcome [4] | outcome [5] | Potency [6] | outcome [7] | Potency [8] | Potency [10] | Potency [9]

CC(=O)NC(Cc1ccccc1)C(=O)O (stereo not drawn)
inactive: outcome [1] | Potency [2] | outcome [3] | outcome [4] | outcome [5] | Potency [6] | outcome [7] | Potency [8] | Potency [10] | Potency [9]

CC(C)CCOC(=O)CC(C)C
inactive: outcome [1] | Potency [2] | outcome [3] | outcome [4] | outcome [5] | Potency [6] | outcome [7] | Potency [10]

COc1cccc(OC)c1
inactive: outcome [1] | Potency [2] | outcome [3] | outcome [4] | outcome [5] | Potency [6] | outcome [7] | Potency [8] | Potency [10] | Potency [9]

Oc1cc(O)c2c(c1)O[C@H](c1ccc(O)c(O)c1)[C@H](O)C2
inactive: outcome [1] | Potency [2] | outcome [3] | outcome [4] | outcome [5] | Potency [6] | outcome [7] | Potency [8] | Potency [9]

CCC(=O)Nc1cccc(N)c1
inactive: outcome [1] | Potency [2] | outcome [3] | outcome [4] | outcome [5] | Potency [6] | outcome [7] | Potency [10]

— PubChem BioAssay (Tox21)
